PubChem BioAssay (NCATS)
“And” between values parts separate entries of the source, which are not always exact repeats. Identical values can stand only once. Records with an inconclusive call do not appear. The source made the active and inactive calls. Calls come from the whole dose curve; as a rule, active = well fitted curve in the direction sought with a large enough effect; inconclusive = small, poorly fitted or top-dose-only effect, or another doubt; inactive = no such curve, though single readings can be large; an effect the other way counts as inactive or inconclusive.

Target: Cellular tumor antigen p53 (Homo sapiens) (UniProt P04637)
Experiment: Primary qHTS for small molecule compounds that upregulate eGFP-tagged delta133p53alpha (in N-terminal) cells. (AID 2060322);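 note: 0% = DMSO vehicle and 100% = reference activator; nearly all actives have a fitted effect of over 75% in size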
Details: NCI-H358 eGFP-delta133p53alpha fluorescence, 24 h; activation: hits give high values
Outline: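 NCI-H358 cells pre-induced 24 h with 10 ng/ml doxycycline to express N-terminal eGFP-delta133p53alpha, then dosed 24 h at 37C without doxycycline; fixed, Hoechst-stained, GFP intensity by laser scanning cytometry, normalized to DMSO (0%) and 57.5 uM 5-azacytidine (100%).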

Cellular tumor antigen p53 (Homo sapiens), sequence (P04637 whole entry, looked up): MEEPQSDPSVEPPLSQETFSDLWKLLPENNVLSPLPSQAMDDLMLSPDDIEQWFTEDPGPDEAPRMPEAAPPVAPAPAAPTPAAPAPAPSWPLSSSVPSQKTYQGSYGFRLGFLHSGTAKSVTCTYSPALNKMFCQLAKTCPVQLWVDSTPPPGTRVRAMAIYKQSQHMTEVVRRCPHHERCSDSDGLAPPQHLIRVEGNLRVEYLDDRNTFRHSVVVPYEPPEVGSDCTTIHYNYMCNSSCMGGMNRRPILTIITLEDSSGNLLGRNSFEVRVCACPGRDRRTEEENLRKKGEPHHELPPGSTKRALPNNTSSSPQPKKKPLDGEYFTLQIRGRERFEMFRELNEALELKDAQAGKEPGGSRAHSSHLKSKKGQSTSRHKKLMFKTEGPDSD

Compound	activation
CC(CN1c2ccccc2Sc2ccccc21)N(C)C (stereo not given)	-20.9% (inactive) and -2.49% (inactive)
COCCOc1cc2ncnc(Cl)c2cc1OCCOC	-22.2% (inactive)
CC1CN(S(=O)(=O)c2cccc3cnccc23)CCN1 (stereo not given)	-66.5% (inactive)
CN1CCc2ccccc2Cc2[nH]c3ccccc3c2CC1	-5.31% (inactive)
NS(=O)(=O)c1cc2c(cc1Cl)NC(C1CC3C=CC1C3)NS2(=O)=O (stereo not given)	-1.69% (inactive) and -18.7% (inactive)
Brc1ccc([C@H]2CN3CCSC3=N2)cc1	-4.33% (inactive) and 7.97% (inactive)
COc1ccccc1CNCCCCCCNCCCCCCCCNCCCCCCNCc1ccccc1OC	-23.6% (inactive)
Cc1cc2c(cc1Cl)N(C(=O)Nc1ccnc3ccccc13)CC2	4.1% (inactive)
CCc1c(C)[nH]c2c1C(=O)C(CN1CCOCC1)CC2 (stereo not given)	4.18% (inactive) and -34.4% (inactive)
CC(O)C(O)[C@H]1CNc2nc(N)[nH]c(=O)c2N1 (stereo not given in full)	-13.4% (inactive)
Nc1ncnc2c1ncn2C1CCCC1	-5.11% (inactive)
Cc1cccc(C#Cc2ccccc2)n1	-6.63% (inactive) and 22.8% (inactive)
Nc1ccn([C@H]2O[C@H](CO)[C@@H](O)C2(F)F)c(=O)n1	7.37% (inactive)
CCCCCCN(CCCCCC)C(=O)Cc1c(-c2ccc(F)cc2)[nH]c2ccccc12	-10.8% (inactive)
Cc1cc(N)c2ccccc2[n+]1CCCCCCCCCC[n+]1c(C)cc(N)c2ccccc21	10% (inactive)
Cc1scc2c1N(C(=O)CN1CCN(C)CC1)c1ccccc1NC2=O	-13.4% (inactive) and -3.34% (inactive)
COc1cc(C(=O)OCCCN2CCCN(CCCOC(=O)c3cc(OC)c(OC)c(OC)c3)CC2)cc(OC)c1OC	-3.95% (inactive) and -82% (inactive)
NC(Cc1cccc(-c2ccccc2CP(=O)(O)O)c1)C(=O)O (stereo not given)	5.19% (inactive)
CCCn1cnc2c1c(=O)n(CCCCC(C)=O)c(=O)n2C	0.837% (inactive) and -17.3% (inactive)
NC[C@@H]1O[C@H](C23CC4CC(CC(C4)C2)C3)Cc2c1ccc(O)c2O	44.4% (inactive)

Compound	activation
O=C(O)Cc1c[nH]c2ccc(O)cc12	8.12% (inactive)
OCCN1CCN(CCCN2c3ccccc3C=Cc3ccccc32)CC1	-10.7% (inactive) and -5.62% (inactive)
CNCCNS(=O)(=O)c1cccc2cnccc12	-55.4% (inactive)
O=C(CCCN1CCC(O)(c2cccc(C(F)(F)F)c2)CC1)c1ccc(F)cc1	13.4% (inactive) and 14.3% (inactive)
O=c1cc(O)cc(/C=C/c2ccc(O)c(O)c2)o1	-54.7% (inactive)
c1ccc(C(NCCNC(c2ccccc2)c2ccccc2)c2ccccc2)cc1	-16.9% (inactive)
NC(N)=Nc1nc(CSCC/C(N)=N/S(N)(=O)=O)cs1	-9.6% (inactive) and 12.2% (inactive)
C=CCn1c(=O)c2c(nc(-c3ccc(S(=O)(=O)O)cc3)n2C)n(C)c1=O	-9.98% (inactive)
CN1CCN(CC(=O)N2c3ccccc3C(=O)Nc3cccnc32)CC1	-10% (inactive) and 3.74% (inactive)
Cc1cccc(C(=O)NCN2CCN(c3ccccc3C#N)CC2)c1	-16.7% (inactive)
Oc1cc2c(cc1O)CN(C(=S)NCCc1ccc(Cl)cc1)CCC2	-14.7% (inactive)
C[C@](Cc1ccc(O)c(O)c1)(NN)C(=O)O	-15.4% (inactive)
COc1ccc(NC(=O)c2ccc(-c3ccc(-c4noc(C)n4)cc3C)cc2)cc1N1CCN(C)CC1	-47.1% (inactive)
CN1CCc2cc(NC(=O)Nc3cccnc3)ccc21	-9.58% (inactive)
CC(=O)NCCc1c[nH]c2ccc(O)cc12	10.8% (inactive)
NCCC1CCCC(CCN)N1 (stereo not given)	10.3% (inactive)
CN(CCCOc1ccc(Cc2ccccc2)cc1)CCC(=O)O	-0.922% (inactive) and -7.16% (inactive)
NCCCNCCCCNCCCN	-8.4% (inactive)
CCOC(=O)c1cnc2c(cnn2CC)c1NN=C(C)C	11.7% (inactive) and -44.5% (inactive)
c1cnc(N2CCN(Cc3ccc4c(c3)OCO4)CC2)nc1	8.37% (inactive) and 9.57% (inactive)

Target: Cellular tumor antigen p53 (Homo sapiens) (UniProt P04637)
Experiment: Primary qHTS for small molecule compounds that upregulate eGFP-tagged delta133p53alpha (in C-terminal) cells. (AID 2060324); note: potency is the fitted concentration of half-maximal effect;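 for GFP increase (activation): 0% = DMSO wells and 100% = 57.5 µM 5-azacytidine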
Details: NCI-H358 delta133p53alpha-eGFP (C-terminal tag), GFP fluorescence imaging, 24 h; series mostly up to 57.5 µM; GFP increase (activation): at the top concentration
Outline: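 NCI-H358 cells with doxycycline-inducible D133p53a-eGFP (C-terminal tag), pre-induced 24 h with 100 ng/ml doxycycline, plated 800/well in doxycycline-free medium and treated 24 h at 37 °C with compound titrations. Cells were then fixed and Hoechst-stained, and GFP intensity was read by laser scanning cytometry.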

Compound	GFP increase (activation)	Potency
CC(CN1c2ccccc2Sc2ccccc21)N(C)C (stereo not given)	-0.0555% (inactive)	–
COCCOc1cc2ncnc(Cl)c2cc1OCCOC	3.65% (inactive)	–
CC1CN(S(=O)(=O)c2cccc3cnccc23)CCN1 (stereo not given)	-7.28% (inactive)	–
CN1CCc2ccccc2Cc2[nH]c3ccccc3c2CC1	–	26.9 µM (active)
NS(=O)(=O)c1cc2c(cc1Cl)NC(C1CC3C=CC1C3)NS2(=O)=O (stereo not given)	0.867% (inactive)	–
Brc1ccc([C@H]2CN3CCSC3=N2)cc1	-2.92% (inactive)	–
COc1ccccc1CNCCCCCCNCCCCCCCCNCCCCCCNCc1ccccc1OC	0.0662% (inactive)	–
Cc1cc2c(cc1Cl)N(C(=O)Nc1ccnc3ccccc13)CC2	-0.953% (inactive)	–
CCc1c(C)[nH]c2c1C(=O)C(CN1CCOCC1)CC2 (stereo not given)	1.23% (inactive)	–
CC(O)C(O)[C@H]1CNc2nc(N)[nH]c(=O)c2N1 (stereo not given in full)	-7.02% (inactive)	–
Nc1ncnc2c1ncn2C1CCCC1	-2.18% (inactive)	–
Cc1cccc(C#Cc2ccccc2)n1	-4.04% (inactive)	–
Nc1ccn([C@H]2O[C@H](CO)[C@@H](O)C2(F)F)c(=O)n1	10.2% (inactive)	–
CCCCCCN(CCCCCC)C(=O)Cc1c(-c2ccc(F)cc2)[nH]c2ccccc12	0.276% (inactive)	–
Cc1cc(N)c2ccccc2[n+]1CCCCCCCCCC[n+]1c(C)cc(N)c2ccccc21	11.5% (inactive)	–
Cc1scc2c1N(C(=O)CN1CCN(C)CC1)c1ccccc1NC2=O	-4.61% (inactive)	–
COc1cc(C(=O)OCCCN2CCCN(CCCOC(=O)c3cc(OC)c(OC)c(OC)c3)CC2)cc(OC)c1OC	6% (inactive)	–
NC(Cc1cccc(-c2ccccc2CP(=O)(O)O)c1)C(=O)O (stereo not given)	-5.8% (inactive)	–
CCCn1cnc2c1c(=O)n(CCCCC(C)=O)c(=O)n2C	-5.62% (inactive)	–
NC[C@@H]1O[C@H](C23CC4CC(CC(C4)C2)C3)Cc2c1ccc(O)c2O	–	23.9 µM (active)

Compound	GFP increase (activation)	Potency
O=C(O)Cc1c[nH]c2ccc(O)cc12	-5.53% (inactive)	–
OCCN1CCN(CCCN2c3ccccc3C=Cc3ccccc32)CC1	2.57% (inactive)	–
CNCCNS(=O)(=O)c1cccc2cnccc12	22% (inactive)	–
O=C(CCCN1CCC(O)(c2cccc(C(F)(F)F)c2)CC1)c1ccc(F)cc1	9.56% (inactive)	–
O=c1cc(O)cc(/C=C/c2ccc(O)c(O)c2)o1	-0.873% (inactive)	–
c1ccc(C(NCCNC(c2ccccc2)c2ccccc2)c2ccccc2)cc1	11.9% (inactive)	–
NC(N)=Nc1nc(CSCC/C(N)=N/S(N)(=O)=O)cs1	0.374% (inactive)	–
C=CCn1c(=O)c2c(nc(-c3ccc(S(=O)(=O)O)cc3)n2C)n(C)c1=O	8.89% (inactive)	–
CN1CCN(CC(=O)N2c3ccccc3C(=O)Nc3cccnc32)CC1	-2.55% (inactive)	–
Cc1cccc(C(=O)NCN2CCN(c3ccccc3C#N)CC2)c1	-0.585% (inactive)	–
Oc1cc2c(cc1O)CN(C(=S)NCCc1ccc(Cl)cc1)CCC2	-2.97% (inactive)	–
C[C@](Cc1ccc(O)c(O)c1)(NN)C(=O)O	1.14% (inactive)	–
COc1ccc(NC(=O)c2ccc(-c3ccc(-c4noc(C)n4)cc3C)cc2)cc1N1CCN(C)CC1	16.2% (inactive)	–
CN1CCc2cc(NC(=O)Nc3cccnc3)ccc21	1.18% (inactive)	–
CC(=O)NCCc1c[nH]c2ccc(O)cc12	-2.72% (inactive)	–
NCCC1CCCC(CCN)N1 (stereo not given)	-13% (inactive)	–
CN(CCCOc1ccc(Cc2ccccc2)cc1)CCC(=O)O	-11.8% (inactive)	–
NCCCNCCCCNCCCN	-11.6% (inactive)	–
CCOC(=O)c1cnc2c(cnn2CC)c1NN=C(C)C	0.625% (inactive)	–
c1cnc(N2CCN(Cc3ccc4c(c3)OCO4)CC2)nc1	-9.58% (inactive)	–
